A selection: hits, their analogues and other compounds. The true share with any hit is near 3.5%.
UHRF1 binding – blocks human UHRF1 binding to methylated DNA | UHRF1 binding to methylated oligo, TR-FRET | inhibition, % at 4.4 µM | 370,000 tested, 0.75% active; in the data active = inhibition above about 21%;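 note: UHRF1 SRA domain binding a hemimethylated CpG hairpin DNA probe; 0% = median of test compound wells and 100% = reference inhibitor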
DNMT1 inh – inhibitors of human DNMT1; DNMT1 molecular beacon, Hinp1I cleavage, fluorescence; AID 588458; 360,000 tested, 0.83% active; inhibition (reported as % activation of signal), % at 10 µM; P26358; in the data active = inhibition above about 50%
Target sequence (P26358 504-1616 limits assumed): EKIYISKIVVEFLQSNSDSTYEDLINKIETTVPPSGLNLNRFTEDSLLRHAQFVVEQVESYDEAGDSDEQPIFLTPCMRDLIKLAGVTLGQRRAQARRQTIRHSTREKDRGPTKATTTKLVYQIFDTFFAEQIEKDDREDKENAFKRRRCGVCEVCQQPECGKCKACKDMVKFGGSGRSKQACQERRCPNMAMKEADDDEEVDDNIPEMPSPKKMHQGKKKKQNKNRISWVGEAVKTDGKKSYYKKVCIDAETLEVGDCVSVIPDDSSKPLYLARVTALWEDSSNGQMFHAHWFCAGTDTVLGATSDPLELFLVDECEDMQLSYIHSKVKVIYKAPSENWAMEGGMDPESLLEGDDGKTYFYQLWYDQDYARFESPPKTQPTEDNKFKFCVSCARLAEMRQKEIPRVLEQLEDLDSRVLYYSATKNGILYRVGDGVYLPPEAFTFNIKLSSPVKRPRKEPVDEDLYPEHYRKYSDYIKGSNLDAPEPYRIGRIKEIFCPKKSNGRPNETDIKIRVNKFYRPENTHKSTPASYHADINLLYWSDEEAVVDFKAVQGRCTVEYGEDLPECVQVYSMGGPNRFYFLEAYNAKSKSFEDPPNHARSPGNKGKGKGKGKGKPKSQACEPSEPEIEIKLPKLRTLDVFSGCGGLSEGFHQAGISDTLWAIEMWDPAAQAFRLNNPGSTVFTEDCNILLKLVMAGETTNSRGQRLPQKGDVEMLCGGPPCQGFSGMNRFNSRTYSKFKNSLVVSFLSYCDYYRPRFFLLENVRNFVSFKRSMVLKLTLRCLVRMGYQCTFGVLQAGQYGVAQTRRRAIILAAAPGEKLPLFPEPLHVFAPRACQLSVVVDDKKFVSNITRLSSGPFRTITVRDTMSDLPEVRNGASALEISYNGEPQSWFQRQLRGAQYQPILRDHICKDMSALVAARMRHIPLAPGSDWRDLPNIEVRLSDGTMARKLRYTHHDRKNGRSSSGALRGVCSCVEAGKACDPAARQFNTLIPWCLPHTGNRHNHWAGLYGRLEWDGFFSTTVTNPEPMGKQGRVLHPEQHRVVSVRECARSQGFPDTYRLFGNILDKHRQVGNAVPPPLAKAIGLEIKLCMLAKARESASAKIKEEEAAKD
LEDGF integ inh – blocks HIV-1 LEDGF/p75-dependent DNA integration | inhibition, % at 3.7 µM | TR-FRET IN-LEDGF/p75 DNA integration, Eu/Cy5 | 370,000 tested, 0.64% active;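 active = inhibition above the screen-wide mean plus 3 SD, cut at about 13% in these data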;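 note: signal is the Cy5 over europium emission ratio at 671 and 618 nm; 0% = plate median of compound wells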
rCAG RNA binder – binds r(CAG) RNA repeats. r(CAG) RNA repeat, TO-PRO-1 dye displacement fluorescence. inhibition, % at 3 µM. 370,000 tested, 1.3% active;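 active = inhibition above the plate cutoff, the mean of all test compounds on that plate plus 3 SD, cut at about 35% in these data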;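 note: 0% = DMSO alone and 100% = 100 µM mitoxantrone as full dye displacement; higher means more dye released from RNA so lower well fluorescence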
PG9 binder – PG9 antibody binding by small molecule | TR-FRET gp120-PG9 antibody binding | inhibition, % at 6.7 µM | 360,000 tested, 0.43% active; in the data active = inhibition above about 8.5%
MBD2 DNA inh – inhibitors of human MBD2 binding to methylated oligonucleotide; 370,000 tested, 0.31% active; AID 686964; TR-FRET; inhibition, % at 4.4 µM; in the data active = inhibition above about 13%
* = called active by the depositor; / = no result given; ! = a repeat was not active.

SMILES	UHRF1 binding	DNMT1 inh	LEDGF integ inh	rCAG RNA binder	PG9 binder	MBD2 DNA inh
CN1CCCCC1(C)C(=O)NCc1ccc(C(C)(C)C)cc1 (stereo not given)	-1	6	1	-3	-1	5
COc1ccc(-c2cc(C(=O)Nc3ccc(C)c(C)c3)no2)cc1	3	8	6	3	-1	-2
CC(C)(C)OC(=O)C[C@@H]1C/C=C\C[C@@H](CC(=O)N[C@H](CO)Cc2ccccc2)C(=O)N2CCC[C@H]2COC1=O	-1	1	-5	-1	1	-6
O=C(Oc1ccccc1C(=S)N1CCOCC1)c1ccc([N+](=O)[O-])cc1[N+](=O)[O-]	1	-1	0	1	-2	2
CCNC(=S)N/N=C(\C)c1cccc(C(F)(F)F)c1	36*	1	5	-5	1	-6
Nc1nc2ncc(C(=O)c3cc(F)ccc3O)cc2s1	22*	-5	-3	8	-1	7
O=C(COC(=O)c1ccc(S(=O)(=O)NCc2ccco2)cc1)NCc1ccc(F)cc1	0	1	2	3	-2	2
CCCC1CCC2(CCCN2CCOC(=S)NCc2cccc(C)c2)CC1 (stereo not given)	-2	/	0	/	/	1
Cc1ccc(C(=O)N/C(=C\c2ccccc2)C(=O)NCc2ccncc2)cc1	3	0	2	5	0	2
CCc1noc(C)c1C(=O)NNC(=O)c1nn(C)c(=O)c2ccccc12	30*	1	-5	0	-1	2
CCCOC(c1ccccc1)(c1ccc(C(F)(F)F)cc1)C(Oc1nc(C)cc(C)n1)C(=O)O (stereo not given)	-1	-10	2	30	0	-4
COCc1cc(C)nc(OCC(=O)N/N=C/c2ccc(OC)c(O)c2)c1C#N	36*	3	-2	1	-1	-2
COc1ccccc1OCC(=O)NCCSCc1ccccc1Cl	25*	-1	2	-5	0	5
CCOC(=O)C1=CC[C@@H](c2ccccc2)N(S(=O)(=O)c2ccc(C)cc2)[C@H]1C=C(C)C	1	0	0	4	-1	-7
COc1ccc(C(=O)N/N=C(\c2ccccc2)c2ccccn2)cc1	0	9	0	-3	-1	-7
O=C1C=C(NCc2ccccc2)c2ccccc2C1=O	-7	84*	12	4	-4	-21
COc1ccc(NC(=O)CN(C)C(=O)c2cc3c(s2)CCCCC3)cc1	1	-1	-8	-6	0	4
O=C(CCC1CCCCC1)Nc1nncs1	26*	0	-1	0	-1	-4
NNC(=O)c1cccnc1Oc1ccccc1	-2	3	-2	0	-2	6
COC(=O)[C@]12C[C@H](CC(=O)NCCCCc3ccccc3)C(=O)N(CCC3=CCCCC3)C1=C[C@H](COCc1ccccc1)O[C@@H]2C	-1	/	-2	7	-1	-2
C[C@@H]1CN([C@@H](C)CO)S(=O)(=O)c2ccc(C#CC3CCCCC3)cc2O[C@@H]1CN(C)Cc1cccnc1	24*	-7	2	6	1	11
COc1cc([C@H]2c3c(cc(OC)c(O)c3OC)C[C@@H](CO)[C@@H]2CO[C@@H]2O[C@H](CO)[C@@H](O)[C@H](O)[C@H]2O)cc(OC)c1O	0	2	0	-1	-2	-1
O=C1C(=C(I)I)c2ccccc2-c2ccccc21	-1	115*	-20	7	-2	-4
COc1ccccc1OCc1ccc(C(=O)N(C)c2ccccc2)o1	25*	-1	2	-5	0	4
Cc1c(C(=O)OCC(=O)NCCc2ccc(S(N)(=O)=O)cc2)oc2ccccc12	37*	-1	-1	4	-1	3
SMILES	UHRF1 binding	DNMT1 inh	LEDGF integ inh	rCAG RNA binder	PG9 binder	MBD2 DNA inh
O=C(Nc1scc(-c2ccccc2)c1C(=O)O)c1ccccc1F	-1	-2	8	20	1	4
O=C(NCCN1CCOCC1)C(=O)NCC1OCCN1S(=O)(=O)c1ccccc1 (stereo not given)	1	-1	2	2	0	-7
CC(=O)Oc1ccc2occ(C(=O)c3cccs3)c2c1	2	1	2	-1	-2	-4
N#CC1=C2SCN(Cc3ccco3)CN2C(=O)CC1c1ccc(Cl)cc1 (stereo not given)	-4	-17	4	24	1	-4
COc1cc(O)ccc1C=O	27*	-1	-3	-2	-1	2
CC(NC(=O)CCc1nnc(-c2ccc(-c3ccccc3)cc2)o1)c1nc2ccccc2[nH]1 (stereo not given)	23*	-9	-4	5	0	1
COc1ccc(C(CNC(=O)c2ccc(NS(=O)(=O)c3ccc4c(c3)OCCO4)cc2)N(C)C)cc1 (stereo not given)	21*	2	5	-1	-1	-1
O=S(=O)(Nc1ccc(-c2ccc3nncn3n2)cc1)c1cccc(F)c1	24*	1	-1	5	0	9
C/C(=N\NS(=O)(=O)c1ccc(C)c([N+](=O)[O-])c1)c1cccs1	-1	-2	-4	11	0	2
S=C(Nc1ccccc1)OC1CCC12CCC(c1ccccc1)CC2 (stereo not given)	0	/	-4	5	/	0
C[C@H](CO)N1C[C@H](C)[C@@H](CN(C)S(C)(=O)=O)Oc2ccc(NC(=O)c3ccncc3)cc2C1=O	-2	8	0	-3	0	2
COCCNC(=O)C1(C)CCCN(C(=O)c2cc(C)oc2C)C1 (stereo not given)	-3	5	-1	0	0	0
CC1=NN(C(=O)COc2ccccc2)C(O)(c2cccnc2)C1 (stereo not given)	21*	3	3	2	-2	0
Cc1ccc(S(=O)(=O)N2[C@@H](c3ccc(Br)cc3)C(C(=O)O)=CC[C@H]2c2cccc(Cl)c2)cc1	2	6	-1	14	0	-4
CC(=O)NC(CC(=O)Nc1ccc(S(=O)(=O)Nc2nccs2)cc1)c1ccccc1 (stereo not given)	1	-1	0	8	-2	1
COc1ccc(S(=O)(=O)Nc2ccc(O)c3ccccc23)cc1	-2	-14	27*	19	-3	-4
Cc1oc(-c2cccs2)cc1C(=O)N1CCCC(C)(C(=O)O)C1 (stereo not given)	-2	1	0	2	-1	-7
Nc1cc2c3c(cccc3c1)C(=O)N(CCN1CCCC1)C2=O	-13	51*	2	-10	-13	6
COc1ccc(NC(=O)[C@@]2(CC(=O)O)CC(/C=C/c3ccccc3)=NO2)cc1	6	-4	-1	11	1	2
O=C(CC1C(=O)NCCN1C(=O)Nc1ccccc1)Nc1cccc(Cl)c1 (stereo not given)	33*	-17	-2	4	-1	5
COC(=O)C1=C(C)N(c2ccccc2)C(=S)NC1c1ccccc1C(F)(F)F (stereo not given)	44*	-2	-6	-3	2	-2

Assay outcomes from PubChem BioAssay.
